Reference: PubChem BioAssay (NCI)
Compounds without any hit were thinned out: in the full panel of roughly 83,000, 20% have a hit.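 Single-concentration screen, 48 h exposure, 96-well plates. Endpoint: percent growth. Below 10 = active.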 Unmarked numbers belong to inactive results. The source made the active and inactive calls.

System: HL-60(TB) leukemia
Experiment: NCI-60 one-dose screen, 48 h (100 = growth as untreated, 0 = no growth, -100 = all killed)
Details: 10 µM unless noted

| SMILES | growth |
| --- | --- |
| COc1cccc(/C(C#N)=C/c2nc3c(N4CCOCC4)nc(Cl)nc3n2C)c1 | -32% (active) |
| O=C1/C(=C\c2coc3ccccc3c2=O)c2ccccc2N1c1c(Cl)cccc1Cl | 33.8% |
| CN(CCC#N)c1ccc(/C=C2\NC(=O)NC2=O)cc1 | 92.2% |
| O=C(Nc1cccc(-n2cc(-c3ccncc3)c(-c3ccc(O)c(Cl)c3)n2)c1)c1cccc(C(F)(F)F)c1 | 13.3% |
| COC(=O)c1c2c(c(C)[n+]([O-])c1C)C(=O)C=C(NCc1ccc(Cl)cc1)C2=O | -30.5% (active) |
| O=C(Nc1nc(Cl)nc(Nc2ccc(N3CCOCC3=O)cc2)n1)c1ccc(Cl)s1 | 68.7% |
| CC1=C(NCCN2CCCC2)C(=O)c2c(OCc3ccc(C(F)(F)F)cc3)cccc2C1=O | -20.6% (active) |
| COc1cc2ncnc(Nc3ccc(O)cc3)c2cc1OC | 83.5% |
| CS(=O)(=O)c1ccc(C(=O)N/N=C/c2cccc3ccccc23)cc1 | 37.5% |
| CCCCc1c(CCC)c(=N)c2ccccc2n1C | 77% |
| COc1cc2nc(SCc3cc(OC)c(OC)c(OC)c3)n(Cc3ccccc3)c(=O)c2cc1OC | 11.9% |
| COc1cc2nc(N3CCCC3)nc(NCCc3ccccc3)c2cc1OC | -53.6% (active) |
| COc1ccc(C(Cc2ccccc2)NCCN2CCOCC2)cc1 (centres undefined) | 93.8% |
| C=C(C)[C@@H]1CC[C@]2(COC(C)=O)CC[C@]3(C)[C@H](CC[C@@H]4[C@@]5(C)CCCN(C(C)=O)C(C)(C)[C@@H]5CC[C@]43C)[C@@H]12 | -29.2% (active) |
